# “And” between values parts separate entries of the source, which are not always exact repeats. Equal values may be shown once. The whole screen tested about 2,000 compounds, of which about 100 (5%) were called active. No stated cut-off is given here; in the data, active means z-score above about 2; inactive means the rest. Many of the other results were omitted from the sample, so actives are more common in it than they were.
# Assay: supercomplex reporter luminescence per Hoechst cell count – Hoechst nuclei count (AID 1645838);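 further: control cybrid cells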;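 on z-score: higher means more mitochondrial supercomplex formation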
# Conditions: Cells, luminescence/Hoechst cell count ratio; for z-score: stronger effect = higher value; for cell count: measured here: cell number, Hoechst nuclei count; for outcome: library stock 10 mM
# [1] = library stock concentration (final well concentration not given) 80 uM
# [2] = library stock concentration (final well concentration not given) 400 uM
# [3] = library stock concentration (final well concentration not given) 2 mM
# [4] = library stock concentration (final well concentration not given) 10 mM
# [5] = library stock concentration (final well concentration not given) 46 uM
# [6] = library stock concentration (final well concentration not given) 278 uM
# [7] = library stock concentration (final well concentration not given) 1.67 mM
structure (smiles),measurement,setting,value
CCCCC[C@H](O)/C=C/[C@H]1C(=O)C=C[C@@H]1C/C=C\CCCC(=O)O,z-score,,-0.0566 (inactive)
same,cell count,,4900
NCCCCN(Cc1nc2ccccc2[nH]1)C1CCCc2cccnc21 (stereo unspecified),z-score,[1],-0.0283 (inactive)
same,z-score,[2],0.157 (inactive)
same,z-score,[3],0.36 (inactive)
same,z-score,[4],2.01 (active)
same,cell count,[1],5890
same,cell count,[2],5860
same,cell count,[3],5630
same,cell count,[4],3290
CCCCC[C@@](C)(O)/C=C/[C@@H]1[C@@H](C/C=C\CCCC(=O)OC)[C@@H](O)C[C@H]1O,z-score,,-0.104 (inactive)
same,cell count,,5030
CCCCC[C@H](O)/C=C/[C@@H]1c2cc(CCCCC(=O)O)n(-c3ccccc3)c2C[C@H]1O,z-score,,-1.31 (inactive)
same,cell count,,6120
COc1cc(OC)c(NC(=O)Nc2cc(C)on2)cc1Cl,z-score,[1],-0.669 (inactive)
same,z-score,[2],-0.368 (inactive)
same,z-score,[3],-0.584 (inactive)
same,z-score,[4],-0.574 (inactive)
same,cell count,[1],6520
same,cell count,[2],5740
same,cell count,[3],6660
same,cell count,[4],5990
COc1cc2nccc(Oc3ccc(NC(=O)Nc4cc(C)on4)c(Cl)c3)c2cc1OC,outcome,,inactive; censored for cell count
same,z-score,[1],-0.536 (inactive) and -0.288 (inactive)
same,z-score,[2],-0.724 (inactive) and -0.129 (inactive)
same,z-score,[3],-1.01 (inactive) and -0.967 (inactive)
same,z-score,[4],5.93 (active)
same,cell count,[1],4520 and 5260
same,cell count,[2],4890 and 4760
same,cell count,[3],4710 and 4870
same,cell count,[4],1710
COC(=O)C(CCSC)NC(=O)c1ccc(NCC(N)CS)cc1-c1ccccc1 (stereo unspecified),z-score,[1],-0.72 (inactive)
same,z-score,[2],-0.795 (inactive)
same,z-score,[3],-0.715 (inactive)
same,z-score,[4],-1.02 (inactive)
same,cell count,[1],6120
same,cell count,[2],6350
same,cell count,[3],6090
same,cell count,[4],5780
COc1ccc2c(c1)CN(C)CCS2,z-score,[1],-0.906 (inactive)
same,z-score,[2],-0.795 (inactive)
same,z-score,[3],-1.04 (inactive)
same,z-score,[4],-1.49 (inactive)
same,cell count,[1],6210
same,cell count,[2],6190
same,cell count,[3],6290
same,cell count,[4],6260
CCCCC[C@H](O)/C=C/[C@H]1C(=O)C[C@H](O)[C@@H]1C/C=C\CCCC(=O)NC(CO)CO,z-score,,1.15 (inactive)
same,cell count,,4420
CCCCC/C=C\C/C=C\C/C=C\C/C=C\CCCC(=O)NC[C@]1(C)CCC[C@]2(C)c3ccc(C(C)C)cc3CC[C@@H]12,z-score,,-0.12 (inactive)
same,cell count,,4820
CCC(C)(C)C(=O)OC1CC(C)C=C2C=CC(C)C(CCC3CC(O)CC(=O)O3)[C@H]21 (stereo partly specified),z-score,[1],-0.332 (inactive)
same,z-score,[2],-0.176 (inactive)
same,z-score,[3],-0.124 (inactive)
same,z-score,[4],3.34 (active)
same,cell count,[1],6550
same,cell count,[2],6140
same,cell count,[3],6050
same,cell count,[4],2650
CCCCCCNC(=O)Nc1ccc(S(=O)(=O)Nc2ccc(CCNCC(O)COc3ccc(O)cc3)cc2)cc1 (stereo unspecified),z-score,[1],-0.212 (inactive)
same,z-score,[2],0.0631 (inactive)
same,z-score,[3],-0.344 (inactive)
same,z-score,[4],0.114 (inactive)
same,cell count,[1],5240
same,cell count,[2],4980
same,cell count,[3],5190
same,cell count,[4],4950
N#Cc1cccc(C#N)c1-c1nc2c3ccccc3c3cc(Cl)ccc3c2[nH]1,z-score,[5],-0.238 (inactive)
same,z-score,[6],-0.156 (inactive)
same,z-score,[7],-0.196 (inactive)
same,z-score,[4],0.519 (inactive)
same,cell count,[5],6980
same,cell count,[6],6500
same,cell count,[7],7350
same,cell count,[4],6120
COc1ccccc1Oc1ccc(N(Cc2cccnc2)S(=O)(=O)CC(F)(F)F)cc1,z-score,[5],0.268 (inactive)
same,z-score,[6],-0.0606 (inactive)
same,z-score,[7],2 (active)
same,z-score,[4],0.543 (inactive)
same,cell count,[5],6460
same,cell count,[6],6750
same,cell count,[7],6250
same,cell count,[4],5860
CCOc1ccc(-n2c(C(C)N(Cc3cccnc3)C(=O)Cc3ccc(F)c(C(F)(F)F)c3)nc3ncccc3c2=O)cc1 (stereo unspecified),z-score,[1],-0.219 (inactive)
same,z-score,[2],-0.0969 (inactive)
same,z-score,[3],0.0541 (inactive)
same,z-score,[4],-0.0286 (inactive)
same,cell count,[1],5590
same,cell count,[2],5490
same,cell count,[3],5970
same,cell count,[4],4780
CCOc1ccc(-n2c(C(C)N(Cc3cccnc3)C(=O)Cc3ccc(OC(F)(F)F)cc3)nc3ncccc3c2=O)cc1 (stereo unspecified),z-score,[1],0.00539 (inactive)
same,z-score,[2],0.51 (inactive)
same,z-score,[3],-0.332 (inactive)
same,z-score,[4],-0.306 (inactive)
same,cell count,[1],4950
same,cell count,[2],4820
same,cell count,[3],4910
same,cell count,[4],4660
CCCCCCCCCCCCCCCCC/C=C/C(=O)O,z-score,,0.212 (inactive)
same,cell count,,4980
Cc1nc(Nc2ncc(C(=O)Nc3c(C)cccc3Cl)s2)cc(N2CCN(CCO)CC2)n1,outcome,,inactive; censored for cell count
same,z-score,[5],-0.0819 (inactive)
same,z-score,[1],3.96 (active)
same,z-score,[6],0.412 (inactive)
same,z-score,[2],5.15 (active)
same,z-score,[7],3.64 (active)
same,z-score,[3],6.64 (active)
same,z-score,[4],3.97 (active)
same,cell count,[5],4850
same,cell count,[1],2250
same,cell count,[6],4290
same,cell count,[2],1990
same,cell count,[7],2120
same,cell count,[3],1770
same,cell count,[4],1700
CCCCC[C@@H](O)/C=C/[C@H]1[C@H](C/C=C\CCCC(=O)O)C(=O)C[C@@H]1O,z-score,,-0.0856 (inactive)
same,cell count,,5040
CCC(=O)NCC1CC1c1cccc2c1CCO2 (stereo unspecified),z-score,[5],0.0958 (inactive)
same,z-score,[6],0.113 (inactive)
same,z-score,[7],-0.0496 (inactive)
same,z-score,[4],-0.0795 (inactive)
same,cell count,[5],6660
same,cell count,[6],6440
same,cell count,[7],7030
same,cell count,[4],7060
